GRP78 ERSR act – inducers of ER stress response in human glioma cells; 420,000 compounds, 0.02% hits; U87-MG GRP78 promoter luciferase reporter, 16 h; AID 602332; Potency, µM, actives largely listed as activators; note: series mostly up to about 76 µM; nearly all actives have a fitted effect of over 35% in size
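Stably transfected U87-MG glioma cells carrying a GRP78-based luciferase sensor; 16 h compound incubation. Luminescence end-point read 10 min after Bright-Glo addition at room temperature.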
Sfp PPTase inh – inhibitors of Bacillus subtilis Sfp phosphopantetheinyl transferase; Potency, µM, hits mostly inhibitors; Q9F4F7; Biochemical Sfp PPTase activity, qHTS; 310,000 compounds, 3.5% hits; AID 1490;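 note: the enzyme is Sfp with the accession as filed and its product quenches rhodamine fluorescence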
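Buffer: 50 mM Hepes-Na pH 7.6, 10 mM MgCl2, 0.01% Nonidet P-40, 0.01% BSA. Enzyme 15 nM, pre-exposed to compound 15 min; substrates then added and fluorescence change tracked over 30 min.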
ALOX12 inh – blocks human arachidonate 12S-lipoxygenase | Potency, µM (series often up to 108 µM), most hits filed as inhibitors | AID 1671190 | purified 12hLO, xylenol orange hydroperoxide absorbance | 580,000 compounds, 1.1% hits | P18054
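Hydroperoxide product was detected by ferrous iron/xylenol orange as the 573 to 405 nm absorbance ratio. Arachidonic acid at 40 uM (final) was turned over for 30 min at room temperature by 150 nM human 12hLO, pH 7.0 Hepes buffer, after 15 min compound preincubation.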
VDR inhibitor – vitamin D3 receptor (human) inhibition | P11473 | AID 504847 | VDR-SRC2-3 peptide fluorescence polarization, 2 h | Potency, µM, actives largely listed as inhibitors | 400,000 compounds, 0.93% hits
Target sequence (P11473 whole entry, looked up): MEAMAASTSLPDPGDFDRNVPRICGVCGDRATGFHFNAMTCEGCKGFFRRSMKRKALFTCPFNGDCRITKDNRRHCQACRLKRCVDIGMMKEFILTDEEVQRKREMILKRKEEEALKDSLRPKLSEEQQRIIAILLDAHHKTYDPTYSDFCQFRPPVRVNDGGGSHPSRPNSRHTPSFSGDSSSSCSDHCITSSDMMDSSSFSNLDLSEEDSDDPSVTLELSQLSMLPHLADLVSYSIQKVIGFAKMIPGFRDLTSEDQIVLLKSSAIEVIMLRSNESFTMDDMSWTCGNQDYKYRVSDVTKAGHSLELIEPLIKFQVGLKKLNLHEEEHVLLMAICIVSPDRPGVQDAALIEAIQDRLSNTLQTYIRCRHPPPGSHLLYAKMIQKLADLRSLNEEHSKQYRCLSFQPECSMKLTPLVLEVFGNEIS
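FP read-out; VDR + SRC2-3 coactivator peptide; 23 nl compound by pintool; 2 h RT incubation; reagents held at 4 deg C, protected from light.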
G9a inh – G9a (human) methyltransferase inhibition. Q96KQ7. G9a H3K9 monomethylation, AlphaScreen, 2 h. Potency, µM (titrated, usually from 102 µM), most hits filed as inhibitors. 350,000 compounds, 8.8% hits. AID 504332; note: nearly all actives have a fitted effect of over 75% in size
Target sequence (Q96KQ7 913-1193 limits assumed): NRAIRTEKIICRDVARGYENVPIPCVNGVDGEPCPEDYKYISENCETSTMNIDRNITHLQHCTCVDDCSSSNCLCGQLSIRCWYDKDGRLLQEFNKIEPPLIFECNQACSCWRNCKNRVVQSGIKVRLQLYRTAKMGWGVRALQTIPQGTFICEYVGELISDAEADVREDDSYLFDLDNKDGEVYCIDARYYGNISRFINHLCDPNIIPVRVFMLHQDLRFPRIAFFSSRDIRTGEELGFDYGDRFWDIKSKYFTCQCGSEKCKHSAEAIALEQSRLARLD
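Signal arises when biotinylated H3K9 peptide, once monomethylated, bridges streptavidin donor and antibody-captured acceptor beads. Enzyme at 20 nM was preincubated 15 min with test compounds; peptide 500 nM and SAM 20 uM then reacted for 2 h.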
Numbers stand for hits; - = inactive; ? = inconclusive; . = not tested or not shown; ! = a repeat was not active; [ ] = remark or other dose. This excerpt belongs to a sample that is enriched for hits. Calls come from the whole dose curve; as a rule, active = well fitted curve in the direction sought with a large enough effect; inconclusive = small, poorly fitted or top-dose-only effect, or another doubt; inactive = no such curve, though single readings can be large; an effect the other way counts as inactive or inconclusive.

SMILES	GRP78 ERSR act	Sfp PPTase inh	ALOX12 inh	VDR inhibitor	G9a inh
CC(=O)c1cnn(-c2cc(NC3CCCCC3)nc(C)n2)c1C	.	.	-	.	.
CC(C)=CCn1c(-c2ccc(F)cc2)cn2cc(C(=O)N3CCCCC3)nc2c1=O	.	.	-	.	.
COCCNC(=O)c1nc(-c2ccc(F)cc2)c2cnccn12	.	.	-	.	.
COc1ccc(CNc2cc(-c3cccnc3)ncn2)c(OC)c1	-	-	-	32µM	-[0.501 µM]
CCN1/C(=C/C=C/c2oc3ccc4ccccc4c3[n+]2CC)Oc2ccc3ccccc3c21	-	8.91µM	.	?	?
Cc1cc(C=O)cc(C)c1O	.	.	-	.	.
Nc1cccc(CN2CCCC2)c1	-	-	-	-	.
Cn1nc(C(=O)N2CCN(c3ccccc3)CC2)c2ccccc2c1=O	.	.	-	.	.
CCOC(=O)N1CCN(C(=O)COC(=O)c2ccccc2NCCO)CC1	-	.	-	-	50.1µM
COc1ccc(O[C@H]2C=C[C@@H](c3ccccc3)O[C@@H]2COC(=O)CC/C(C)=N/OC[C@@H](O)[C@H]2O[C@@H]3OC(C)(C)O[C@@H]3[C@H]2O)cc1	.	-	.	.	79µM
COc1cc(CNC(=O)C23CC4CC(CC(C4)C2)C3)ccc1OC(F)F	.	.	-	.	.
COC(=O)C1=C(NC(C)=O)CCS1	-	-	-	-	?
CC(=O)Nc1ccc(CN2C[C@H](O)C[C@H]2c2nc(-c3ccc(OC(F)(F)F)cc3)no2)cc1	.	.	-	.	.
O=C(O)C(c1ccc(Cl)cc1)c1ccc(Cl)cc1	.	.	-	.	.
COc1ccc(N2CCN(C3(c4ccccc4)C(=O)c4ccccc4C3=O)CC2)cc1	-	.	-	-	8.9µM
COCCCNCCCCOc1ccc(Br)cc1Cl	-	-	-	-	?
CNC(=O)CCn1ncc2cc(OC3CCc4cccc(-c5cnn(C)c5)c43)ccc21 (configuration not stated)	.	.	-	.	.
OC(c1ccco1)c1nc(-c2cccs2)cs1 (configuration not stated)	-	.	18µM	.	.
O=[N+]([O-])c1ccc(Cl)c(CN2CCN(c3ncccn3)CC2)c1	-	-	?	-	71µM
O=C(Nc1ccc(Nc2ccccc2)cc1)c1ccc(Br)o1	-	-	-	?	35µM
O=C(Nc1ccc(F)c(Cl)c1)NC1CC1	-	-	-	-	-
Cc1[nH]c2ccccc2c1C(=O)C(=O)NCC1CCN(C)CC1	.	.	-	.	.
COc1cccc(-c2nnc(SCc3ccc(C#N)cc3)n2Cc2ccco2)c1	-	?	?	-	35µM
CCc1nnsc1C(=O)N(C)Cc1ccc(F)cc1F	.	.	-	.	.
COC(=O)c1sccc1-c1ccc(C(N)=O)o1	.	-	.	.	50.1µM
SMILES	GRP78 ERSR act	Sfp PPTase inh	ALOX12 inh	VDR inhibitor	G9a inh
CCCc1cc2c(O)ccc(O)c2c(=O)o1	.	.	35µM	.	.
CCOC(=O)c1cc2sccc2n1CC(=O)Nc1ccc(OC)cc1OC	-	-	-	-	13µM
CCOC(=O)c1c(NC(C)=O)sc2c(OC)c(Br)ccc12	-	-	-	-	?
Cc1nnc(N2C(=O)C(O)=C(C(=O)c3ccco3)C2c2cccc([N+](=O)[O-])c2)s1 (configuration not stated)	-	-	?	-	-
Nc1nnc(-c2cccc([N+](=O)[O-])c2)s1	-	-	-	-	-
Cn1c(=O)c2c(nc(Cl)n2Cc2ccccc2C#N)n(C)c1=O	.	.	-	.	.
CCOC(=O)N/N=C\C=C\c1ccco1	-	45µM	?	-	?
Cc1ccc(Nc2nc(=O)c3cccnc3s2)c(Br)c1	-	-	-	-	14.1µM
O=C1C(c2ccccc2)=[N+]([O-])c2ccccc21	-	.	-	4µM	-[2.33 µM]
CCn1cnnc1CC1CCN(C(=O)c2cnn3c(C)c(Cc4ccccc4Cl)c(C)nc23)CC1	.	.	-	.	.
CC1CCC(NC(=O)Cc2coc(-c3ccccc3)n2)CC1 (configuration not stated)	.	.	-	.	.
O=C1CCCC/C1=C\Nc1ccccc1C(=O)O	-	-	-	-	50µM
COc1ccc(OCc2ccc(-c3nc(C#N)c(NCCc4ccccc4)o3)o2)cc1	.	.	-	.	.
Cc1c(C(=O)O)cccc1-n1c(C)cc(C=O)c1C	-	-	-	-	45µM
COc1cc(CNCc2ccccn2)ccc1OCC(N)=O	-	89µM	-	-	2.2µM
CNC(=O)NC(=O)CN(CC(C)O)c1ccccc1 (configuration not stated)	.	.	-	.	.
COc1ccc(C(=O)OCC(=O)NCc2ccco2)cc1OC	-	-	-	-	44.7µM
CC1CCN(C(=O)CSc2nnc(CN3CCOCC3)n2-c2ccccc2)CC1	-	71µM	-	-	-[12.7 µM]
Cc1ccc(/C=N/n2c(COc3ccccc3)n[nH]c2=S)o1	-	45µM	?	-	13µM
CCN(c1ccccc1)S(=O)(=O)c1ccc(Cl)c(NC(=O)COC(=O)c2ccc(O)cc2)c1	-	-	-	-	-
Cc1ccccc1NC(=O)Cn1c(CCC(=O)O)ccc1-c1cccs1	-	-	-	-	-
CCc1c(C)nc2ccc(Br)cc2c1SCCC#N	-	-	-	-	-
O=C(COc1cccc(Cl)c1)Nc1ccc(-c2nc3ccccc3o2)cc1	.	.	-	.	.
O=C(Nc1nnc(Cc2ccccc2)s1)c1cccnc1	-	-	-	-	-[0.501 µM]
CC(=O)Nc1ccc(C(=O)Nc2nc(-c3cccnc3)cs2)cc1	-	?	-	?	4µM
SMILES	GRP78 ERSR act	Sfp PPTase inh	ALOX12 inh	VDR inhibitor	G9a inh
CC(C)n1cc(CN2CCOCCNC(=O)CC2)c2ccccc21	.	.	-	.	.
CCCCc1ncc(CN(C)CC2CCCN(CCc3ccc(F)cc3)C2)[nH]1 (configuration not stated)	.	.	-	.	.
O=c1[nH]nc(-c2ccco2)c2c1Nc1nnnn1C2c1ccc(F)cc1 (configuration not stated)	.	.	-	.	.
CCOc1cc(CNCCc2ccc(S(N)(=O)=O)cc2)ccc1OCc1ccccc1	-	11.2µM	-	-	-
Cc1nnc2ccc(N3CCC(C(=O)Nc4ccc5c(c4)OCO5)CC3)nn12	.	.	-	.	.
Cn1c(-c2cccc([N+](=O)[O-])c2)cnc1NCc1cccc([N+](=O)[O-])c1	-	?	?	-	17.8µM
Cc1c(C(=O)N(Cc2ccc(N(C)C)cc2)CC2CCCO2)oc2ccccc12 (configuration not stated)	-	-	-	-	14.1µM!
N#Cc1cc2c(nc1SCC(=O)Nc1cccc(Cl)c1)CCCC2	.	.	-	.	.
Cc1c(C(=O)N(Cc2ccc(N(C)C)cc2)CC2CCCO2)oc2ccc(Cl)cc12 (configuration not stated)	-	.	-	-	11.2µM
COc1cc(S(=O)(=O)N2CCCCCC2)ccc1-n1cnnn1	-	45µM	?	-	?
O=C(COC(=O)c1ccccc1Nc1ccccc1)NCc1ccccc1	-	-	-	-	50µM
O=C(NC1CCCc2c1[nH]c1ccccc21)c1cccs1 (configuration not stated)	.	.	45µM	.	.
CN(C)CCN(C(=O)c1ccc2ccccc2c1)c1nc2cc3c(cc2s1)OCCO3	-	79.4µM	-	-	39.8µM
CCCCNC(=S)NN	.	.	-	.	.
O=C(c1nnc(COc2ccc3c(c2)OCO3)n1-c1ccccc1)N1CCC[C@@H]1c1nc2ccccc2[nH]1	.	.	-	.	.

From PubChem BioAssay
